Screening data from PubChem.
An excerpt weighted towards active compounds, which were near 4.1% of everything screened.
hgDAF-12 ag: activates the H. glycines DAF-12 receptor ligand-binding domain | HEK293 GAL4-hgDAF12 UAS-luciferase reporter, agonist luminescence; normalized to butyrate control | activation, % at 6.8 µM | actives 1.8% (n = 370,000);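 active means activation above a cutoff set at the mean of all screened compounds plus 3 SD, cut at about 10% in these data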;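 further: 0% = DMSO wells and 100% = sodium butyrate wells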
hcDAF-12 act: H. contortus DAF-12 activation, primary screen | HEK293 hcDAF-12 lit1-tk-luc reporter, luminescence; 0% DMSO, 100% Δ7-dafachronic acid | actives 1.4% (n = 370,000) | activation, % at 6.8 µM | AID 652067;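 active means activation above the mean of all tested compounds plus 3 SD, cut at about 5.5% in these data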;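 further: 100% = response to 3 µM Δ7-dafachronic acid high control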
DAX1 inh-1: inhibitors of human orphan nuclear receptor DAX1 (NR0B1); P51843; HEK293 Gal4-DAX1 luciferase reporter, luminescence; inhibition, % at 6.75 µM; actives 0.99% (n = 340,000);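 active means inhibition above the mean over all tested compounds plus 3 SD, cut at about 4.2% in these data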;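 further: 0% = DAX1-transfected cells with DMSO and 100% = empty-vector control cells with DMSO; inhibition shows as a rise in luminescence from relieved DAX1 repression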
Target sequence (P51843 207-470 limits assumed): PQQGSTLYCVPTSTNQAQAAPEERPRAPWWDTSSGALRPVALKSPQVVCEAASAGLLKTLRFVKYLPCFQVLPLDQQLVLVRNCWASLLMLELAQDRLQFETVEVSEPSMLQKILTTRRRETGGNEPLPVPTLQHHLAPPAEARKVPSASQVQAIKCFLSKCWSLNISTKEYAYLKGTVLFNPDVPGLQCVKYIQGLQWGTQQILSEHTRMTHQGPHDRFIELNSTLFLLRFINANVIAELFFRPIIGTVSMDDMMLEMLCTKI
ssDAF-12 act: S. stercoralis DAF-12 activation, primary screen; HEK293 ssDAF-12/GRIP1 lit1-tk-luc reporter, luminescence; % of 3 µM dafachronic acid response; activation, % at 6.8 µM; actives 1% (n = 370,000);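 active means activation above the mean over all tested compounds plus 3 SD, cut at about 0.9% in these data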;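 further: 0% = DMSO-only wells and 100% = 3 µM delta7-dafachronic acid wells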
DAX1 inh-2: blocks DAX1 repression of SF-1 activated StAR promoter. HEK293T StAR-luciferase reporter, SF-1/DAX-1 repression relief. AID 652010. actives 1.1% (n = 370,000). inhibition, % at 6.8 µM;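 active means inhibition above the mean over all tested compounds plus 3 SD, cut at about 3.6% in these data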;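 further: 0% = DAX-1 cells with DMSO and 100% = cells lacking DAX-1 with DMSO; higher inhibition means more luminescence from relief of DAX-1 repression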
hgDAF12 conf: hgDAF-12 agonism, confirmation assay. HEK293 GAL4-hgDAF12 luciferase reporter, agonist mode; percent of butyrate response. actives 80% (n = 3,300). shares compounds with hgDAF-12 ag. activation, % at 6.8 µM. AID 743050;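 active means mean activation over triplicate wells above the hit cutoff derived from the earlier primary screen, cut at about 11% in these data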;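 further: 0% = DMSO low control and 100% = 2 mM sodium butyrate high control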
LXR ag 2: counter-screen for DAF-12 agonists: agonists of human LXR-beta; shares compounds with hgDAF-12 ag; HEK293 Gal4-LXR luciferase reporter, 24 h; activation, % at 6.8 µM; 3,300 tested, under 10 active; AID 743051;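 active means mean activation of the triplicate above a set limit carried over from the primary screen, none filed active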
* marks the source's active call; other numbers are inactive results.

Screening CC(C)n1nnnc1C1(C)Cn2nccc2C(=O)N1Cc1cccc(C(F)(F)F)c1 (stereo unspecified) returned hgDAF-12 ag 5, hcDAF-12 act -2, ssDAF-12 act -1 and DAX1 inh-2 0.
`Nc1c(OS(=O)(=O)c2ccccc2)cccc1OS(=O)(=O)c1ccccc1` gave hgDAF-12 ag 18*, hcDAF-12 act 1, DAX1 inh-1 3, ssDAF-12 act 0, DAX1 inh-2 4, hgDAF12 conf 14* and LXR ag 2 1.
Cc1cc(NC(=O)CN2CCCCC2)no1 was read as hgDAF-12 ag 14*, hcDAF-12 act -1, DAX1 inh-1 1, ssDAF-12 act 0, DAX1 inh-2 0, hgDAF12 conf 1 and LXR ag 2 0.
COc1cccc(C(=O)Nc2cc3c(cc2Cl)OCCCO3)c1 was read as hgDAF-12 ag 14*, hcDAF-12 act 2, DAX1 inh-1 2, ssDAF-12 act 0, DAX1 inh-2 4, hgDAF12 conf 14* and LXR ag 2 0.
For COc1ccc(/C=N/Nc2ccc([N+](=O)[O-])cc2)cc1O the results were hgDAF-12 ag 17*, hcDAF-12 act 3, DAX1 inh-1 7.8*, ssDAF-12 act 0, DAX1 inh-2 2, hgDAF12 conf 17* and LXR ag 2 1.
`CCCNC(=O)c1noc2c1CCc1cc(OC)ccc1-2` gave hgDAF-12 ag 16*, hcDAF-12 act 2, DAX1 inh-1 3, ssDAF-12 act -1, DAX1 inh-2 3.8*, hgDAF12 conf 13* and LXR ag 2 1.
For Cc1cccc(NC(=O)c2cccc3c2-c2ccccc2C3=O)c1C the results were hgDAF-12 ag -1, hcDAF-12 act -4, ssDAF-12 act -1 and DAX1 inh-2 0.
Screening CN(C)c1ccc(C2=NOC(CN3C(=O)c4ccccc4S3(=O)=O)C2)cc1 (stereo unspecified) returned hgDAF-12 ag 13*, hcDAF-12 act 5, DAX1 inh-1 3, ssDAF-12 act 0, DAX1 inh-2 3, hgDAF12 conf 18* and LXR ag 2 1.
Screening COC(=O)[C@]12C[C@H](CC(=O)NCCC(C)C)C(=O)N(Cc3ccco3)C1=C[C@H](C(C)(C)C)O[C@@H]2C returned hgDAF-12 ag 1, hcDAF-12 act 1, ssDAF-12 act -1 and DAX1 inh-2 -1.
`O=C(OCc1nc2ccccc2s1)c1ccccc1O` gave hgDAF-12 ag 6, hcDAF-12 act 3, DAX1 inh-1 0, ssDAF-12 act 0 and DAX1 inh-2 4.
COc1cc(N)ccc1NC(=O)c1cc2ccccc2o1 was read as hgDAF-12 ag 17*, hcDAF-12 act 4, DAX1 inh-1 4, ssDAF-12 act 0, DAX1 inh-2 1, hgDAF12 conf 9 and LXR ag 2 1.
`CCOC(=O)Nc1ccc2c(c1)C(=NO)c1ccccc1-2` gave hgDAF-12 ag 18*, hcDAF-12 act 4, DAX1 inh-1 3, ssDAF-12 act 1, DAX1 inh-2 3, hgDAF12 conf 13* and LXR ag 2 1.
Screening C=CCOc1ccc(/C=C/C(=O)OCC(=O)N2CCN(C(C)=O)CC2)cc1 returned hgDAF-12 ag 1, hcDAF-12 act -1, DAX1 inh-1 1, ssDAF-12 act -1 and DAX1 inh-2 -1.
`C/C(=C\C(=O)c1ccccc1)NNc1nc2ccccc2s1` gave hgDAF-12 ag -4, hcDAF-12 act 3, DAX1 inh-1 0, ssDAF-12 act -1 and DAX1 inh-2 0.
CCOC(=O)Nc1ccc2nc(-c3cscn3)[nH]c2c1 was read as hgDAF-12 ag 16*, hcDAF-12 act 3, DAX1 inh-1 0, ssDAF-12 act 0, DAX1 inh-2 -1, hgDAF12 conf 14* and LXR ag 2 0.
For COc1ccc2occ(C(=O)c3cccs3)c2c1 the results were hgDAF-12 ag 15*, hcDAF-12 act 4, DAX1 inh-1 2, ssDAF-12 act -1, DAX1 inh-2 1, hgDAF12 conf 13* and LXR ag 2 0.
Screening FC(F)(F)c1cnc2c(-c3ccccc3)n[nH]c2c1 returned hgDAF-12 ag 14*, hcDAF-12 act 4, ssDAF-12 act 0, DAX1 inh-2 1, hgDAF12 conf 7 and LXR ag 2 0.
Screening Cc1cc(Cl)ccc1NC(=S)N1CCN(Cc2ccccc2)CC1 returned hgDAF-12 ag -3, hcDAF-12 act -3, DAX1 inh-1 0, ssDAF-12 act -2 and DAX1 inh-2 -1.
CC(C)C[C@@H](CN1CCCC1CN1C(=S)NC[C@@H]1Cc1ccc(O)cc1)N1C[C@H](Cc2ccccc2)N(CC2CCCCCC2)C1=S (stereo partly specified) was read as hgDAF-12 ag 3, hcDAF-12 act 4, DAX1 inh-1 -1, ssDAF-12 act 0 and DAX1 inh-2 2.
N#CC1CC(c2ccccc2)=NN1c1ccccc1[N+](=O)[O-] (stereo unspecified) was read as hgDAF-12 ag 16*, hcDAF-12 act 4, DAX1 inh-1 1, ssDAF-12 act 0, DAX1 inh-2 1, hgDAF12 conf 13* and LXR ag 2 0.
Screening CN(C)c1cccc(/C=C2\CC3(OC(=O)c4cccc(F)c4)CCCN2C3)c1 (stereo unspecified) returned hgDAF-12 ag -1, hcDAF-12 act 0, ssDAF-12 act -1 and DAX1 inh-2 1.
`O=C(Nc1cccc(C(=O)O)c1)Nc1ccccc1Cl` gave hgDAF-12 ag 18*, hcDAF-12 act 3, DAX1 inh-1 -8, ssDAF-12 act 0, DAX1 inh-2 2, hgDAF12 conf 9 and LXR ag 2 1.
`O=C(Nc1ccccc1F)c1ccc2sc([C@@H]3O[C@H](CO)[C@H](O)[C@H](O)[C@H]3O)nc2c1` gave hgDAF-12 ag 14*, hcDAF-12 act 2, ssDAF-12 act 0, DAX1 inh-2 1, hgDAF12 conf 8 and LXR ag 2 0.
`CCCNC(=O)C1CC(=O)N(c2ccc(OCc3ccc(Cl)cc3)cc2)C1` (stereo unspecified) gave hgDAF-12 ag 15*, hcDAF-12 act 5, DAX1 inh-1 1, ssDAF-12 act 0, DAX1 inh-2 3, hgDAF12 conf 16* and LXR ag 2 1.
`O=c1c(-c2ccccc2)nc2ccccc2n1C(c1ccccc1)c1nc2ccccc2[nH]1` (stereo unspecified) gave hgDAF-12 ag 7, hcDAF-12 act -2, ssDAF-12 act -1 and DAX1 inh-2 1.
`CCCCCCCCNC(=O)C1CSCCS(=O)(=O)N1Cc1ccc(F)cc1` (stereo unspecified) gave hgDAF-12 ag -1, hcDAF-12 act 1, ssDAF-12 act -1 and DAX1 inh-2 0.
`CC(C)=CCC/C(C)=C/CN1C(=O)N(c2ccc(F)cc2)[C@H]2C[C@@H](c3ccccc3)[C@@H](C)[C@@H](C(=O)N3CCOCC3)C[C@H]21` gave hgDAF-12 ag -7, hcDAF-12 act -2, ssDAF-12 act -2 and DAX1 inh-2 -4.
CN=C1S/C(=C/c2cc(C)n(-c3ccc(Cl)cc3F)c2C)C(=O)N1C was read as hgDAF-12 ag 10, hcDAF-12 act -1 and ssDAF-12 act -2.
